The source of these data is PubChem BioAssay AID2685 (National Center for Advancing Translational Sciences (NCATS), 2010).

In all, about 320,000 compounds went through this assay and about 2,100 (0.66%) were called active. Inconclusive results (about 53%) are left out. The call rests on the fitted dose curve; in most records, active means well fitted inhibition curve with a large enough effect in the signal ratio, with a control signal flat (not every such curve was filed as active); inconclusive means small, poorly fitted or top-dose-only effect, or effect the other way, or a change in a side signal; inactive means flat fitted curve, though single readings scatter; the % refers to the signal ratio. Shown is part of a subset that was picked to be rich in actives.
Potency means the concentration at half of the fitted maximal effect.

The nature of the experiment: qHTS Assay for Lipid Storage Modulators in Drosophila S3 Cells.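 On cell number change: cells counted by Cell Tracker Red CMTPX staining in the red channel.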 On lipid storage change, negative = inhibition: on the % scale 0 is the no-effect control and ±100 the full control effect. The note with it: BODIPY lipid droplet fluorescence, 18-24 h, cells fed with added oleic acid; cell number change: measured here: cell count max response; series mostly up to 46.1 µM; lipid storage change, negative = inhibition: at the top concentration. In a few lines:
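Drosophila S3 cells loaded with oleic acid (400 uM, as added) and compounds at several concentrations; lipid droplets imaged by 488-nm laser-scanning cytometry, 500–530 nm intensity and object ratio to cell channel. Percent activity normalized to 20 uM Triacsin C.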
On the technique in general: qHTS replaces the single test concentration by a dilution series.
As for `Cc1ccc(NC(=O)N2CCN(C(=O)c3ccco3)CC2)cc1Cl`, the “lipid storage change, negative = inhibition” value is -0.198% (inactive) and the cell number change was -6.19%.
With `CCn1c(SCC(=O)c2ccccc2)nc2c(c1=O)SC(C)C2` (configuration not stated), the result was inactive.
Consider `O=C(COc1ccc(Cl)cc1)N(Cc1ccco1)C1CCS(=O)(=O)C1` (configuration not stated), for which the “lipid storage change, negative = inhibition” value was 5.44% (inactive) and the cell number change was 5.12%.
On the same counts, the results for `Nc1ccc(S(=O)(=O)NC2=NCCCCC2)cc1` are -2.11% (inactive) and 11.2%.
Consider `O=C(Nc1ccc(N2CCOCC2)cc1)c1ccc([N+](=O)[O-])o1`, for which the compound was called inactive and the cell number change was -16.7%.
As for `CCc1c(C)sc(NC(=O)C2CC2)c1C(=O)OC(C)C`, the Potency was 1.3 µM (active) and the cell number change is -47.8%.
Turning to `COc1cccc(NC(=O)C2CC(=O)n3cnnc3S2)c1` (configuration not stated), the result was inactive and the cell number change is -29%.
On to `COc1cccc(CC(NC(C)=O)C(=O)NC2CCN(C(=O)c3ccc(Cl)cc3)CC2)c1` (configuration not stated), for which the Potency is 3.26 µM (active) and the cell number change is -13.3%.
As to `Cc1cc(S(=O)(=O)NCc2cccnc2)ccc1-n1cnnn1`, the result was inactive and the cell number change was 2.93%.
Turning to `O=C(COC(=O)COc1ccc(Nc2ccccc2)cc1)NCc1ccco1`, the “lipid storage change, negative = inhibition” value was -4.12% (inactive) and the cell number change was determined as 8.25%.
For the compound `O=C1C(NS(=O)(=O)c2cccs2)=C(N2CCOCC2)C(=O)c2ccccc21`, the “lipid storage change, negative = inhibition” value was -8.94% (inactive) and the cell number change was determined as -7.78%.
In the same order, the values of `Cc1ccc(C)c(CN2CCC(CNC(=O)Nc3ccc(F)c(Cl)c3)CC2)c1` are -20.7% (inactive) and -7.91%.
For `CCc1ccc(NC(=O)NCC2CCN(Cc3cccc(Cl)c3)CC2)cc1`, the result was inactive and the cell number change was -23.4%.
Consider `O=C(NCCN1CCOCC1)c1ccc(CS(=O)c2ccccc2Cl)o1` (configuration not stated), for which the Potency is 4.11 µM (active) and the cell number change was determined as -8.85%.
`COc1ccc(S(=O)(=O)N2CCCC(C(=O)N3CCOCC3)C2)cc1C` (configuration not stated): the result was inactive and the cell number change came out at 17.1%.
`CCCn1c(NC(=O)c2ccc([N+](=O)[O-])o2)nc2ccccc21`: the Potency was 6.51 µM (active) and the cell number change was -9.34%.
As for `O=C(CSC1=NS(=O)(=O)c2ccccc2N1)Nc1ccccc1F`, the Potency is 6.51 µM (active) and the cell number change is -3.42%.
In the same order, the values of `CC1CCCCN1C(=O)CSc1nnc2c(n1)[nH]c1ccccc12` (configuration not stated) are 0.58 µM (active) and 8.97%.
Consider `CC(NC(=O)CCl)c1ccc(Cl)c(Cl)c1` (configuration not stated), for which the Potency was 23.1 µM (active) and the cell number change was -24.5%.
`CC(=O)Nc1cc(NC(C)=O)cc(C(=O)OCC(=O)N2CC(C)OC(C)C2)c1` (configuration not stated): the Potency is 25.9 µM (active) and the cell number change is -18.5%.
Consider `Cc1ccc(N=Nc2c(O)c3ccccc3[nH]c2=O)c(S(=O)(=O)N(C)C)c1`, for which the “lipid storage change, negative = inhibition” value is 7.55% (inactive) and the cell number change amounted to 7.5%.
On the same counts, the results for `COc1ccc(Nc2ncc(C#N)c(N)n2)c(OC)c1` are -12.5% (inactive) and 3.36%.
On the same counts, the results for `COC(=O)c1c(C)[nH]c(C(=O)/C=C/c2ccc(C)cc2)c1C` are -0.587% (inactive) and 11.4%.
`CN1/C(=C\C(=O)c2cccs2)Sc2ccccc21`: the “lipid storage change, negative = inhibition” value was 24.2% (inactive) and the cell number change amounted to 18.5%.
As for `S=c1[nH]nc(-c2cc(-c3ccccc3)n[nH]2)n1/N=C/C=C/c1ccccc1`, the result was inactive and the cell number change was 5.92%.
With `CCc1nnc(NC(=O)C2CCN(S(=O)(=O)Cc3ccccc3)CC2)s1`, the “lipid storage change, negative = inhibition” value was -3.51% (inactive) and the cell number change stood at -9.95%.
Consider `COc1ccccc1C1NC(=O)NC(C)=C1C(=O)OCc1ccccc1` (configuration not stated), for which the “lipid storage change, negative = inhibition” value is 7.18% (inactive) and the cell number change was 8.03%.
On to `Cc1ccc(S(=O)(=O)NC2=NCCCCC2)cc1`, for which the “lipid storage change, negative = inhibition” value is 7.54% (inactive) and the cell number change is -2.65%.
As to `CCn1nc(C)cc1C(=O)NC1CCCc2c1cnn2-c1ccc(C)c(C)c1` (configuration not stated), the outcome was inactive and the cell number change is -8.5%.
With `CCOc1ccc(S(=O)(=O)N2CCC(C(=O)NCc3ccncc3)CC2)cc1Cl`, the “lipid storage change, negative = inhibition” value was 29.2% (inactive) and the cell number change amounted to -18.4%.
In the same order, the values of `CN(CCCCOc1ccc(F)cc1)Cc1ccccc1` are 13.9% (inactive) and 9.09%.
With `O=C(O)CCC(=O)N1N=C(c2ccco2)CC1c1cccs1` (configuration not stated), the “lipid storage change, negative = inhibition” value was -9.03% (inactive) and the cell number change is -1.36%.
`O=S(=O)(Nc1ccc(-n2cnnn2)cc1)c1ccc(Cl)cc1`: the “lipid storage change, negative = inhibition” value is 0.143% (inactive) and the cell number change was -6.89%.
Turning to `Cc1c(NC(=O)Nc2ccc([N+](=O)[O-])cc2)c(=O)n(-c2ccccc2)n1C`, the result was inactive and the cell number change was -0.0298%.
In the same order, the values of `CCOC(=O)c1cnc2c(OC)cccc2c1Oc1ccccc1` are “inactive” and 0.518%.
As to `O=C(CCC(=O)c1ccc(F)cc1)Nc1cccc(C(F)(F)F)c1`, the “lipid storage change, negative = inhibition” value was -22% (inactive) and the cell number change stood at -4.38%.
For the compound `CC1(C)CC(=O)C(C=NCCN2CCN(CCc3ccccc3)CC2)=C(O)C1`, the “lipid storage change, negative = inhibition” value was 1.55% (inactive).
Take `CC1Cc2ccccc2N1C(=O)CSc1ccccc1` (configuration not stated): the “lipid storage change, negative = inhibition” value was 14.5% (inactive) and the cell number change was -23.8%.
In the same order, the values of `CC(C)(C)C(=O)Nc1ccc(C(=O)N/N=C/c2ccccc2OC(=O)c2ccc(Cl)cc2)cc1` are 19.8% (inactive) and -1.11%.
`Cc1ccc2nc(/C(C#N)=C\c3ccc(Oc4ccc(C(F)(F)F)cc4[N+](=O)[O-])cc3)[nH]c2c1`: the “lipid storage change, negative = inhibition” value is -3.61% (inactive) and the cell number change stood at 1.55%.
With `Clc1ccc(CNC2CCCC2)c(Cl)c1`, the “lipid storage change, negative = inhibition” value is -3.52% (inactive) and the cell number change was -13.9%.
Consider `Cc1ccc(C(=O)c2c(NC(=O)c3cccnc3)sc3c2CCCC3)cc1`, for which the compound was classed as inactive and the cell number change was 17.7%.
On the same counts, the results for `CCCCOC(=O)c1ccc(NC(=O)C(CCS(C)(=O)=O)NC(C)=O)cc1` (configuration not stated) are “inactive” and 13%.
Turning to `O=C(Nc1ccncc1)C1CCN(S(=O)(=O)c2ccc(Cl)c(C(F)(F)F)c2)CC1`, the Potency is 10.3 µM (active) and the cell number change is 2.68%.
As to `C[C@H](NC(=O)[C@H]1N2C(=O)c3ccccc3C2SC1(C)C)C(=O)N1CCC[C@H]1C(=O)O` (some centres not stated), the “lipid storage change, negative = inhibition” value is 26.5% (inactive).
